Test results taken from PubChem BioAssay (Tox21).
Records with an inconclusive call do not appear. Activity calls are given as the source filed them. Unless noted, calls come from the whole dose curve; as a rule, active = well fitted curve in the direction sought with a large enough effect in the repeat runs; inconclusive = weak or mixed curves; inactive = no such curve, though single readings can be large; an effect the other way counts as inactive or inconclusive.

Columns and labels:
[1] = biological target: Progesterone receptor (Homo sapiens) (UniProt P06401); experiment: qHTS assay to identify small molecule agonists of the progesterone receptor (PR) signaling pathway (AID 1346784; calls by dose curve; note: nearly all actives have a fitted effect of over 30% in size; note: potency is the fitted concentration of half-maximal effect)
Procedure, shortened: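 Beta-lactamase reporter read-out: after 16 hr compound treatment at 37C and a further 2 hr at room temperature with LiveBLAzer B/G FRET substrate, fluorescence was measured in PR-UAS-bla HEK 293T cells grown in 2% charcoal-stripped serum.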

[2] = biological target: Progesterone receptor (Homo sapiens) (UniProt P06401); experiment: qHTS assay to identify small molecule antagonists of the progesterone receptor (PR) signaling pathway (AID 1346795; active = well fitted inhibition curve with a large enough effect in the signal ratio in the repeat runs, not every such curve was filed as active; the % refers to the signal ratio; note: potency is the fitted concentration of half-maximal effect)
Procedure, shortened: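 Read-out is fluorescence from the LiveBLAzer B/G FRET substrate, cleaved by a UAS-controlled beta-lactamase in PR-UAS-bla HEK293T cells after 16 hr exposure to compound plus 1 nM promegestone (final), followed by 2 hr at room temperature.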

[3] = qHTS assay to identify small molecule antagonists of the progesterone receptor (PR) signaling pathway - cell viability counter screen (AID 1346798);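 note: HEK293T PR-UAS-bla cells stimulated with the agonist R5020; series mostly up to about 92 µM; nearly all actives have a fitted effect of over 50% in size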
Procedure, shortened: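 HEK293T PR-UAS-bla, 2% charcoal-stripped FBS; 4 hr pre-plate; cpd + R5020, 16 h 37C; LiveBLAzer read first; then CellTiter-Glo 30 min RT, luminescence.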

[4] = qHTS assay to identify small molecule agonists of the progesterone receptor (PR) signaling pathway - cell viability counter screen (AID 1346799; calls by dose curve; note: nearly all actives have a fitted effect of over 45% in size)
Procedure, shortened: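 Luminescence from CellTiter-Glo, added after the beta-lactamase FRET read in the same wells, gave cytotoxicity in PR-UAS-bla HEK293T cells treated with compounds for 16 hr at 37C.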

[5] = qHTS assay to identify small molecule antagonists of the TGF-beta/Smad signaling pathway - cell viability counter screen (AID 1346824); note: nearly all actives have a fitted effect of over 50% in size
Procedure, shortened: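 Cytotoxicity counter-screen run in the same wells as the beta-lactamase Smad reporter read: CellTiter-Glo luminescence after 30 min at room temperature. HEK 293T SBE-bla cells had 5 hr compound exposure at 37 C with TGF-beta1 (0.25 ng/mL stock).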

[6] = qHTS assay to identify small molecule agonists of the TGF-beta/Smad signaling pathway - cell viability counter screen (AID 1346829); note: top concentration of the series differs between compounds; nearly all actives have a fitted effect of over 45% in size
Procedure, shortened: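 Cytotoxicity counter screen: CellTiter-Glo luminescence (30 min, room temperature) measured in the SBE-bla HEK 293T reporter wells after 5 hr compound treatment at 37 C and the 2 hr substrate step.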

[7] = qHTS assay to identify small molecule agonists of the TGF-beta/Smad signaling pathway (AID 1346859; active = well fitted activation curve with a large enough effect in the signal ratio in the repeat runs, not every such curve was filed as active; the % refers to the signal ratio; note: series mostly up to about 77 µM)
Procedure, shortened: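 SBE-bla HEK 293T, 4,000 cells/well, plated o/n; cpd in DMSO, 5 hr, 37 C/5% CO2; B/G FRET substrate 2 hr RT; ex 405, em 460/530 nm.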

[8] = biological target: Thyrotropin-releasing hormone receptor (Homo sapiens) (UniProt P34981); experiment: qHTS assay to identify small molecule antagonists of the thyrotropin-releasing hormone receptor (TRHR) signaling pathway (AID 1346877; active = well fitted inhibition curve with a large enough effect in the repeat runs, not every such curve was filed as active; note: series mostly up to about 51 µM)
Procedure, shortened: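 Kinetic fluorescence (3 min, 1 s resolution) following stimulation with TRH at 1 nM final; HEK293 cells bearing human TRHR; 5 min compound preincubation at RT; concentration-response over 15 points, triplicates.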

[9] = biological target: Thyrotropin-releasing hormone receptor (Homo sapiens) (UniProt P34981); experiment: qHTS assay to identify small molecule agonists of the thyrotropin-releasing hormone receptor (TRHR) signaling pathway (AID 1346891; calls by dose curve; note: series mostly up to about 58 µM)
Procedure, shortened: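 Intracellular calcium rise, read as fluorescence every second for 3 min, served as the agonist signal in dye-loaded HEK293 cells expressing TRHR; each compound ran at 15 concentrations in triplicate.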

[10] = Human pregnane X receptor (PXR) small molecule agonists, qHTS cell viability counter screen (AID 1346977); note: nearly all actives have a fitted effect of over 50% in size; note: potency is the fitted concentration of half-maximal effect
Procedure, shortened: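 PXR-Luc HepG2, 2,000 cells/well, 5% charcoal-stripped FBS; 5hr settle; cpd 24hr, 37C/5% CO2; CellTiter-Fluor at 23hr, read 1hr later (fluorescence).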
% is set by controls: 0 for no effect and ±100 for the full control effect.

Progesterone receptor (Homo sapiens), sequence (P06401 whole entry, looked up): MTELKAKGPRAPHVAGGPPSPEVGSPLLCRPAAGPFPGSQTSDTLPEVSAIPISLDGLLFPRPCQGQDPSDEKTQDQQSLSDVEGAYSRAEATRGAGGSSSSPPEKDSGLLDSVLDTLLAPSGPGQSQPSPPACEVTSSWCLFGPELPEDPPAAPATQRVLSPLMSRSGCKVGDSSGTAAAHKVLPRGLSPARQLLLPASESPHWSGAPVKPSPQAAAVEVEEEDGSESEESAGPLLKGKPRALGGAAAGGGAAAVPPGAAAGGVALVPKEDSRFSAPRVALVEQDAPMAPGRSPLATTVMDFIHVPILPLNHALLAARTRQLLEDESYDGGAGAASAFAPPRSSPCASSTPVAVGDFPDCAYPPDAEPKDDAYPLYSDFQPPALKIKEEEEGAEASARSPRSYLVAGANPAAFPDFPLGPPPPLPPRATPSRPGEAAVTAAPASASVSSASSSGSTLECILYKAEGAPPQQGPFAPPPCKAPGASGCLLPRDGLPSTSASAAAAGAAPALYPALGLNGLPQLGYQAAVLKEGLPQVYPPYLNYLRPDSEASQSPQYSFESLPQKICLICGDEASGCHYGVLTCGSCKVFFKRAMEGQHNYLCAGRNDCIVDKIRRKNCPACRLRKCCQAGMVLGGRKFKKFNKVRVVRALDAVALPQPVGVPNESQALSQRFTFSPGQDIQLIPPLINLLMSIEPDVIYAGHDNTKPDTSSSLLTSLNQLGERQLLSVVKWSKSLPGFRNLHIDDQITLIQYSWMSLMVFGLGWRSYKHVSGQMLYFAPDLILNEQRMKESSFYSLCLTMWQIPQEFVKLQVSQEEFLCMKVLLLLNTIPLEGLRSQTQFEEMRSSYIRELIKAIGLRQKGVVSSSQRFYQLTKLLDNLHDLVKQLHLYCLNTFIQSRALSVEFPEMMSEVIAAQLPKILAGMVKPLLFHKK
Thyrotropin-releasing hormone receptor (Homo sapiens), sequence (P34981 whole entry, looked up): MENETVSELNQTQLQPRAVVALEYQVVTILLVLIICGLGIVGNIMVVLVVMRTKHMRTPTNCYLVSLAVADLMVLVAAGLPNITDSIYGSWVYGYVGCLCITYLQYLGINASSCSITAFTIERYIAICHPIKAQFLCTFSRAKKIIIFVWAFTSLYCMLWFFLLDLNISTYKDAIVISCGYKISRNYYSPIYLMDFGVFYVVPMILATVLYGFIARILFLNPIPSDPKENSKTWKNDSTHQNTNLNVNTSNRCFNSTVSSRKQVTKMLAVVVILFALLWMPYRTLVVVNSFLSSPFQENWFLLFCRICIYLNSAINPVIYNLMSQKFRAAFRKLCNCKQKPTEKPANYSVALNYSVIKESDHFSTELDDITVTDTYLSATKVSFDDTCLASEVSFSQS

CCOc1ccc(N=Nc2ccc(/C=C/c3ccc(N=Nc4ccc(OCC)cc4)cc3S(=O)(=O)O)c(S(=O)(=O)O)c2)cc1
inactive: Potency [1] | Potency [2] | Potency [3] | Potency [4] | Potency [5] | outcome [6] | Potency [7] | outcome [8] | Potency [9]
active: Potency [10] 47.8 µM

CCC(Cl)CCC(Cl)C(Cl)CC(Cl)C(Cl)C(Cl)CCl (stereo not drawn)
inactive: Potency [1] | Potency [2] | Potency [3] | Potency [4] | Potency [5] | outcome [6] | Potency [7] | outcome [8] | Potency [9] | Potency [10]

C[N+]1(CC2COC(c3ccccc3)(C3CCCCC3)O2)CCCCC1 (stereo not drawn)
inactive: Potency [1] | Potency [2] | Potency [3] | Potency [4] | Potency [5] | outcome [6] | Potency [7]

COc1cccc(N(C)C(=S)Oc2ccc3c(c2)CCCC3)n1
inactive: Potency [1] | Potency [3] | Potency [4] | Potency [5] | outcome [6] | Potency [7] | outcome [8] | Potency [9]
active: Potency [2] 18.8 µM

CCOC(=O)C(=O)CCc1ccccc1
inactive: Potency [1] | Potency [2] | Potency [3] | Potency [4] | Potency [5] | outcome [6] | Potency [7] | outcome [8] | Potency [9] | Potency [10]

OC(C#CCN1CCCC1)(c1ccccc1)c1ccccc1
inactive: Potency [1] | Potency [2] | Potency [3] | Potency [4] | Potency [5] | outcome [6] | Potency [7] | outcome [8] | Potency [9]

C=C(C)C(=O)OCCO
inactive: Potency [1] | Potency [2] | Potency [3] | Potency [4] | Potency [5] | outcome [6] | Potency [7] | outcome [8] | Potency [9]

O=C1OC(CN2CCOCC2)CN1/N=C/c1ccc([N+](=O)[O-])o1 (stereo not drawn)
inactive: Potency [1] | Potency [2] | Potency [3] | Potency [4] | Potency [5] | outcome [6] | Potency [7]

CCOC(=O)Cc1cccc2ccccc12
inactive: Potency [1] | Potency [2] | Potency [3] | Potency [4] | Potency [5] | outcome [6] | Potency [7] | outcome [8] | Potency [9] | Potency [10]

CCC(=O)O[C@]1(C(=O)CCl)[C@@H](C)C[C@H]2[C@@H]3CCC4=CC(=O)C=C[C@]4(C)[C@@]3(F)[C@@H](O)C[C@@]21C
inactive: Potency [2] | Potency [3] | Potency [4] | Potency [5] | outcome [6] | Potency [7] | outcome [8] | Potency [9]
active: Potency [1] 0.0009 µM

CN(C)c1ccc(C(c2ccccc2)c2ccc(N(C)C)cc2)cc1
active: Potency [2] 13.7 µM
inactive: Potency [1] | Potency [3] | Potency [4] | Potency [5] | outcome [6] | Potency [7] | outcome [8] | Potency [9]

CN1CCN(C(c2ccccc2)c2ccccc2)CC1
inactive: Potency [1] | Potency [2] | Potency [3] | Potency [4] | Potency [5] | outcome [6] | Potency [7] | outcome [8] | Potency [9]

NCC(=O)O
inactive: activation [1] -0.192% [at 19 µM] | activity change, negative = inhibition [2] 9.41% [at 18.9 µM] | activity change, negative = cytotoxicity [3] -3.8% [at 18.9 µM] | activity change, negative = cytotoxicity [4] 27.9% [at 19 µM] | viability change, negative = cytotoxic [5] -5.27% [at 15.8 µM] | activity change, negative = cytotoxicity [6] 0.104% [at 15.8 µM] | activation [7] -0.809% [at 15.8 µM] | activity, negative = inhibition [8] -3.84% [at 10.5 µM] | activation [9] -0.0833% [at 11.8 µM] | activity change, negative = cytotoxicity [10] 14.5% [at 19 µM]

CNC(=O)CN(CCN(CCN(CC(=O)[O-])CC(=O)NC)CC(=O)[O-])CC(=O)[O-].O.[Gd+3]
inactive: Potency [1] | Potency [2] | Potency [3] | Potency [5] | outcome [6] | Potency [7] | outcome [8] | Potency [9]

Cc1ccc(N=Nc2c(O)c(C(=O)O)cc3ccccc23)c(S(=O)(=O)O)c1
inactive: Potency [1] | Potency [2] | Potency [3] | Potency [4] | Potency [5] | outcome [6] | Potency [7] | outcome [8] | Potency [9]
active: Potency [10] 23.6 µM

CC1(c2ccccc2)OC(C(=O)O)=CC1=O (stereo not drawn)
inactive: Potency [1] | Potency [2] | Potency [3] | Potency [4] | outcome [6] | Potency [7] | outcome [8] | Potency [9] | Potency [10]

CC1=CC=C(C(C)C)CC1
inactive: Potency [1] | Potency [2] | Potency [3] | Potency [4] | Potency [5] | outcome [6] | Potency [7] | Potency [10]

O=C(O)C1(C(=O)O)CCC1.[NH2-].[NH2-].[Pt+2]
inactive: Potency [1] | Potency [2] | Potency [3] | Potency [4] | Potency [5] | outcome [6] | Potency [7] | outcome [8] | Potency [9] | Potency [10]

CC[N+]1(CC)CCC(=C(c2ccccc2)c2ccccc2)C1C (stereo not drawn)
inactive: Potency [1] | Potency [2] | Potency [3] | Potency [4] | Potency [5] | outcome [6] | Potency [7] | Potency [10]

CO[C@@H]1[C@H](OC(=O)/C=C/C=C/C=C/C=C/C(=O)O)CC[C@]2(CO2)[C@H]1[C@@]1(C)O[C@@H]1CC=C(C)C
inactive: Potency [1] | Potency [2] | Potency [3] | Potency [4] | Potency [5] | outcome [6] | Potency [7] | outcome [8] | Potency [9] | Potency [10]

CCOC(=O)C1=C[C@]2(CC)CCCN3CCc4c(n1c1ccccc41)[C@@H]32
active: Potency [2] 23.7 µM | Potency [10] 26.6 µM
inactive: Potency [1] | Potency [3] | Potency [4] | Potency [5] | Potency [7] | outcome [8] | Potency [9]

C/C(=C(\CCOP(=O)(O)O)SC(=O)c1ccccc1)N(C=O)Cc1cnc(C)nc1N
inactive: activation [1] -0.857% [at 8.39 µM] | activity change, negative = inhibition [2] 5.03% [at 8.39 µM] | activity change, negative = cytotoxicity [3] 9.64% [at 8.39 µM] | activity change, negative = cytotoxicity [4] -10.4% [at 8.39 µM] | viability change, negative = cytotoxic [5] 4.01% [at 6.97 µM] | activity change, negative = cytotoxicity [6] 0.402% [at 6.97 µM] | activation [7] 2.27% [at 6.97 µM] | activity, negative = inhibition [8] -3.24% [at 4.65 µM] | activation [9] -0.266% [at 5.23 µM] | activity change, negative = cytotoxicity [10] 10.5% [at 8.39 µM]

N=c1ccn2c(n1)O[C@H]1[C@H](O)[C@@H](CO)O[C@H]12
inactive: Potency [1] | Potency [2] | Potency [3] | Potency [4] | Potency [5] | outcome [6] | Potency [7] | Potency [10]
